Screens: PubChem BioAssay, several laboratories
CSC inhib – cancer stem cell viability inhibitors, primary screen, luminescence | cancer stem cell-like cells viability | inhibition, % at 7.5 µM | 300,000 compounds, 1.1% hits | AID 2717, 2010; in the data active = inhibition above about 75%; inconclusive = no clear call, values can overlap the other calls; tested in HMLE shEcad cells
PP1 inh – PP1-alpha phosphatase inhibitors, primary screen, counter-screen for PP5 inhibitor project, biochemical, fluorescence, OMFP substrate, single point; Serine/threonine-protein phosphatase PP1-alpha catalytic subunit (Homo sapiens), P62136; purified PP1alpha; inhibition, % at 6.7 µM; 320,000 compounds, 0.9% hits;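 active = inhibition above the mean inhibition of all tested compounds plus 3 SD, computed separately for each screening campaign, cut at about 15% in these data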
Beta cell apopt – inhibitors of cytokine-induced beta cell apoptosis, primary screen, luminescence; INS-1E cytokine-induced death, ATP luminescence, 48 h; percent of positive-control rescue, neutral wells zero; 300,000 compounds, 0.8% hits; protection from apoptosis, % (concentration not given with the values);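 active = Every replicate reaches about 75%, or at least half do and their mean reaches it too, limit read from the data; inconclusive = At least half of replicates reach the limit but their mean does not; inactive = Under half of replicates reach the limit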;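 also: higher means more ATP so stronger rescue from cytokine killing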
Mdm2 MdmX PPI – inhibitors of human Mdm2-MdmX association, primary screen, cell-based, luminescence, split luciferase, SaOS-2, uHTS; AID 485346, 2010; 330,000 compounds, 3% hits; inhibition, % at 8 µM; SaOS-2 split-luciferase Mdm2/MdmX complementation; Protein Mdm4 (Homo sapiens) + E3 ubiquitin-protein ligase Mdm2 (Homo sapiens), …;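 active = inhibition of at least 50% at 8 µM in the primary screen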
Target sequence (O15151 whole entry, looked up): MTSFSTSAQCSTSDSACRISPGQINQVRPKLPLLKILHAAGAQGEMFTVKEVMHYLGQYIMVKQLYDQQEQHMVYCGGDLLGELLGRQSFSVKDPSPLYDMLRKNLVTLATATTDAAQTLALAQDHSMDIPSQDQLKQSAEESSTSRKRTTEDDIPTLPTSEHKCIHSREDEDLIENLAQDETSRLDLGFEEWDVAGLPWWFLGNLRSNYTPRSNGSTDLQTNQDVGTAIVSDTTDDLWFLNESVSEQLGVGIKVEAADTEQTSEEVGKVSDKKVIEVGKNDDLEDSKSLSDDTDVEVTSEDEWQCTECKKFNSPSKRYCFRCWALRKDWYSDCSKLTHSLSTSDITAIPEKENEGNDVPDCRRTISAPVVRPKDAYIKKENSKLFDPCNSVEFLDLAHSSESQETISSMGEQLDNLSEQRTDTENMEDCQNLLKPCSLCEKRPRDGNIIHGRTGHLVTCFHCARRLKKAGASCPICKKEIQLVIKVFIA
Target sequence (Q00987 whole entry, looked up): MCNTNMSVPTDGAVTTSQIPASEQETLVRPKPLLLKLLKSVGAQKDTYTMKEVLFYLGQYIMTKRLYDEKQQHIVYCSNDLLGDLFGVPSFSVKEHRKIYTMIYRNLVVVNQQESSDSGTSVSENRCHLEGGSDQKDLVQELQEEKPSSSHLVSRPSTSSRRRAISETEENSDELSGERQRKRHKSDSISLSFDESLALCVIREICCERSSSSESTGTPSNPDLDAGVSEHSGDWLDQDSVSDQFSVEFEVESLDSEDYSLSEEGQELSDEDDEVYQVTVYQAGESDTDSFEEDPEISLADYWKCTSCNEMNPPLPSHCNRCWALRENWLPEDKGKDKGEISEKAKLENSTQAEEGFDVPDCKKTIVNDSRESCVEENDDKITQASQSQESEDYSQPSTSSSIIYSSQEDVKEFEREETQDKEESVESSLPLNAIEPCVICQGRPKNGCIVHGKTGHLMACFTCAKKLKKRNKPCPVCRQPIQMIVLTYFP
PP5 inh – PP5 phosphatase inhibitors, primary screen, biochemical, fluorescence; inhibition, % at 6.7 µM; purified PP5c, OMFP substrate fluorescence; 320,000 compounds, 0.18% hits; AID 1987, 2009;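 active = inhibition above the campaign's mean inhibition across all tested compounds plus 3 SD, cut at about 9.5% in these data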
Calb FLC – C. albicans growth inhibition with fluconazole, primary screen, CaCi-2 strain, Alamar Blue fluorescence; C. albicans CaCi-2 (fluconazole-resistant clinical isolate) + fluconazole, 48 h; growth inhibition, % (test concentration not listed); 300,000 compounds, 0.57% hits;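 active = growth inhibition above about 58% in most replicates, limit read from the data, passing the limit was not always enough; inconclusive = exactly half the replicates above a set limit; inactive = most replicates below a set limit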;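 also: all wells also contain fluconazole at 8 µg/ml as a sub-toxic cotreatment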
PP1 inh confirm – PP1 phosphatase inhibitors, confirmation, biochemical, fluorescence, OMFP substrate, triplicate; inhibition, % at 6.7 µM; purified PP1alpha; shares compounds with PP1 inh; 1,900 compounds, 52% hits; AID 2358, 2010;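 active = mean PP1 inhibition above a set limit taken from the earlier primary screen, cut at about 15% in these data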
PP5 inh counter – PP5 phosphatase inhibition by PP1 hits, confirmation, counter-screen for PP1 inhibitor project, biochemical, fluorescence, triplicate; 1,900 compounds, 4% hits; AID 2360, 2010; shares compounds with PP1 inh; purified PP5c, OMFP fluorescence; inhibition, % at 6.7 µM;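 active = mean PP5 inhibition over triplicate wells above about 9.5% taken from the earlier PP1 screen, limit read from the data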
Mdm2-MdmX conf – Mdm2-MdmX complex disruptors, retested hits, confirmation, luminescence, single concentration. shares compounds with Mdm2 MdmX PPI. Mdm2-MdmX binding, luminescent assay. inhibition, % at 8 µM. 10,000 compounds, 55% hits. AID 489028, 2010; in the data active = inhibition above about 40%
Full FLuc ctr – full-length luciferase signal inhibition, confirmation, counter-screen for Mdm2/MdmX interaction inhibitor project, cell-based, single concentration, SaOS-2. AID 504607, 2011. inhibition, % at 8 µM. shares compounds with Mdm2 MdmX PPI. SaOS-2 full-length luciferase counterscreen, luminescence. 6,200 compounds, 77% hits;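 active = mean inhibition at 8 µM reaching about 37%, which flags the compound as non-specific, limit read from the data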;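 also: p53-null SaOS-2 cells with luciferase driven by a doxycycline-inducible promoter; compound on cells about two nights before reading with doxycycline added after day one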
Large screens that a line does not name were inactive (follow-up assays come after a bar, where shown). The list is not random: actives were taken first. Their share in the collection is about 4.9%.

CC1CN(C(=O)c2c(Br)cnn2C)CC(C)O1 (stereo not drawn)	none
CCOc1ccc(CN2CCNC(=O)C2CC(=O)NC2CCCCCC2)cc1 (stereo not drawn)	PP1 inh 18 | PP1 inh confirm inactive | PP5 inh counter inactive
CCOc1ccc(/C=N/n2c(C3CCCCC3)n[nH]c2=S)cc1	none
Cc1cccc(NC(=O)c2ccc3nccnc3c2)c1C	none
COc1cc(/C=C2\SC(=S)N(CCCCC(=O)O)C2=O)ccc1OS(=O)(=O)c1ccc(C)cc1	PP1 inh 31 | PP1 inh confirm 29 | PP5 inh counter inactive
CCCN(CCC)S(=O)(=O)c1ccc(C(=O)Nc2nnc(CSC)o2)cc1	PP1 inh 24 | PP1 inh confirm 22 | PP5 inh counter inactive
CC(=O)Nc1ccc(NC(=O)C(C)OC(=O)CCC2CCCC2)cc1 (stereo not drawn)	none
NC(=O)c1ccc(NC(=O)CSc2nncn2-c2ccccc2)cc1	none
COc1ccc(-c2cn3cccnc3n2)cc1NC(=O)C(C)Oc1ccccc1 (stereo not drawn)	none
O=C(c1cccc(Cl)c1)N1CCC(=O)N(C(COCc2ccccc2)Cc2ccccc2)CC1 (stereo not drawn)	none
CCCCCCOc1ccc(/C(C)=N/NC2=NCCN2)cc1[N+](=O)[O-]	CSC inhib inconclusive, PP1 inh 20, Mdm2 MdmX PPI 52, Calb FLC inconclusive | PP1 inh confirm inactive | PP5 inh counter inactive | Mdm2-MdmX conf 71 | Full FLuc ctr 106
Cc1nc(Cl)c(C(=O)NCc2ccccc2)c(C)c1Cl	none
CC1(C)CC(=O)C2=C(C1)N(c1ccc(F)cc1)C(=O)C2(NC(=O)c1ccccc1)C(F)(F)F (stereo not drawn)	none
CCc1ccc(OCc2n[nH]c(=S)n2Cc2ccccc2)cc1	none
C(=N\Nc1nc2ccccc2[nH]1)/c1cccc2cccnc12	CSC inhib 100, PP1 inh 18, Mdm2 MdmX PPI 65 (no result: Beta cell apopt) | PP1 inh confirm inactive | PP5 inh counter inactive | Mdm2-MdmX conf 66 | Full FLuc ctr 45
Cc1ccc(S(=O)(=O)N2[C@@H](c3ccc(Cl)cc3)C(C(=O)O)=CC[C@H]2c2ccc(Cl)c(Cl)c2)cc1	PP1 inh 21 (no result: Calb FLC) | PP1 inh confirm 16 | PP5 inh counter inactive
Cc1sc2nc(CSc3ccc([N+](=O)[O-])c(C(F)(F)F)c3)[nH]c(=O)c2c1C	PP1 inh 27 | PP1 inh confirm inactive | PP5 inh counter inactive
Clc1ccc2oc(SCc3cccnc3)nc2c1	none
c1ccc(-c2n[nH]c(-c3ccccn3)n2)nc1	PP1 inh 27 | PP1 inh confirm 23 | PP5 inh counter inactive
O=C(NNC(=O)c1cccc2ccccc12)c1ccc(-c2ccccc2)cc1	none
C#CCn1c(=NC(=O)c2ccc(S(=O)(=O)N3CCc4ccccc4C3)cc2)sc2cc(S(N)(=O)=O)ccc21	PP1 inh 26, Beta cell apopt 104, Mdm2 MdmX PPI 86 (no result: CSC inhib) | PP1 inh confirm 28 | PP5 inh counter inactive | Mdm2-MdmX conf 55 | Full FLuc ctr inactive
COc1ccccc1CCNC(=O)CCn1nc(C)c2c(C)n(-c3ccccc3)nc2c1=O	none
O=C(Nc1nc(-c2ccccn2)cs1)c1cccc(-n2cnnn2)c1	PP1 inh 27, Beta cell apopt 76, Mdm2 MdmX PPI 77 | PP1 inh confirm 21 | PP5 inh counter inactive | Mdm2-MdmX conf 69 | Full FLuc ctr inactive
CCCCOC(=O)C(C)Sc1n[nH]c(=O)[nH]c1=O (stereo not drawn)	none
O=C(Nc1cccc2cccnc12)c1ccc(Cl)cc1Cl	none
Cc1cc(C)n2nc(SCC(=O)NC(=O)c3ccccc3Cl)nc2n1	none (no result: Calb FLC)
CC(C(=O)NC(=O)NC1CCCCC1)N1CCN(C(c2ccccc2)c2ccccc2)CC1 (stereo not drawn)	none
O=C(CCS(=O)(=O)c1ccc(F)cc1)Nc1nc(-c2ccccn2)cs1	PP1 inh 21, Mdm2 MdmX PPI 69 | PP1 inh confirm 44 | PP5 inh counter inactive | Mdm2-MdmX conf 43 | Full FLuc ctr 39
O=C(C1=C[C@H](c2ccccc2)C[C@H](OCc2ccc(CO)cc2)O1)N1CCN(Cc2ccccc2)CC1	none
Cc1ccc(S(=O)(=O)N2[C@@H](c3cccc(Cl)c3)C(C(=O)O)=CC[C@H]2c2ccc(Cl)cc2)cc1	PP1 inh 19 (no result: Calb FLC) | PP1 inh confirm inactive | PP5 inh counter inactive
O=C(Nc1cccc(-c2cn3ccccc3n2)c1)c1cc2ccccc2oc1=O	PP1 inh 24, Mdm2 MdmX PPI 100 | PP1 inh confirm 28 | PP5 inh counter inactive | Mdm2-MdmX conf inactive
C=CCn1c(O)c(C2=c3ccccc3=NC2=O)s/c1=N/c1nccs1	PP1 inh 23, Mdm2 MdmX PPI 79 | PP1 inh confirm 24 | PP5 inh counter inactive | Mdm2-MdmX conf inactive
CCOC(=O)C1(O)CC(C)=NN1C(=O)c1cccc(Cl)c1 (stereo not drawn)	none (no result: Beta cell apopt)
COC(=O)c1ccc(/C=C/c2ccc3cccc(OC(C)=O)c3n2)cc1	PP1 inh 20 | PP1 inh confirm 21 | PP5 inh counter inactive
CCOC(=O)/C(Sc1nc(-c2ccccc2)cc(-c2ccccc2)c1C#N)=C(\C)O	none
Oc1ccc(Nc2nc(-c3ccccc3)nc3ccccc23)cc1	none
